Source: PubChem BioAssay
Dicer processing – inhibitors of human Dicer processing of pre-microRNA; Q9UPY3; cat-ELCCA pre-miR-21 Dicer processing, chemiluminescence; active compounds read high; z-score at 25 µM; 47,000 compounds, 6% hits; AID 1347074; in the data active means z-score above about 3, passing the limit was not always enough;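 further: plate controls were vehicle for no effect and no enzyme for full effect; higher signal means more uncleaved substrate so more Dicer inhibition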
Target sequence (Q9UPY3 whole entry, looked up): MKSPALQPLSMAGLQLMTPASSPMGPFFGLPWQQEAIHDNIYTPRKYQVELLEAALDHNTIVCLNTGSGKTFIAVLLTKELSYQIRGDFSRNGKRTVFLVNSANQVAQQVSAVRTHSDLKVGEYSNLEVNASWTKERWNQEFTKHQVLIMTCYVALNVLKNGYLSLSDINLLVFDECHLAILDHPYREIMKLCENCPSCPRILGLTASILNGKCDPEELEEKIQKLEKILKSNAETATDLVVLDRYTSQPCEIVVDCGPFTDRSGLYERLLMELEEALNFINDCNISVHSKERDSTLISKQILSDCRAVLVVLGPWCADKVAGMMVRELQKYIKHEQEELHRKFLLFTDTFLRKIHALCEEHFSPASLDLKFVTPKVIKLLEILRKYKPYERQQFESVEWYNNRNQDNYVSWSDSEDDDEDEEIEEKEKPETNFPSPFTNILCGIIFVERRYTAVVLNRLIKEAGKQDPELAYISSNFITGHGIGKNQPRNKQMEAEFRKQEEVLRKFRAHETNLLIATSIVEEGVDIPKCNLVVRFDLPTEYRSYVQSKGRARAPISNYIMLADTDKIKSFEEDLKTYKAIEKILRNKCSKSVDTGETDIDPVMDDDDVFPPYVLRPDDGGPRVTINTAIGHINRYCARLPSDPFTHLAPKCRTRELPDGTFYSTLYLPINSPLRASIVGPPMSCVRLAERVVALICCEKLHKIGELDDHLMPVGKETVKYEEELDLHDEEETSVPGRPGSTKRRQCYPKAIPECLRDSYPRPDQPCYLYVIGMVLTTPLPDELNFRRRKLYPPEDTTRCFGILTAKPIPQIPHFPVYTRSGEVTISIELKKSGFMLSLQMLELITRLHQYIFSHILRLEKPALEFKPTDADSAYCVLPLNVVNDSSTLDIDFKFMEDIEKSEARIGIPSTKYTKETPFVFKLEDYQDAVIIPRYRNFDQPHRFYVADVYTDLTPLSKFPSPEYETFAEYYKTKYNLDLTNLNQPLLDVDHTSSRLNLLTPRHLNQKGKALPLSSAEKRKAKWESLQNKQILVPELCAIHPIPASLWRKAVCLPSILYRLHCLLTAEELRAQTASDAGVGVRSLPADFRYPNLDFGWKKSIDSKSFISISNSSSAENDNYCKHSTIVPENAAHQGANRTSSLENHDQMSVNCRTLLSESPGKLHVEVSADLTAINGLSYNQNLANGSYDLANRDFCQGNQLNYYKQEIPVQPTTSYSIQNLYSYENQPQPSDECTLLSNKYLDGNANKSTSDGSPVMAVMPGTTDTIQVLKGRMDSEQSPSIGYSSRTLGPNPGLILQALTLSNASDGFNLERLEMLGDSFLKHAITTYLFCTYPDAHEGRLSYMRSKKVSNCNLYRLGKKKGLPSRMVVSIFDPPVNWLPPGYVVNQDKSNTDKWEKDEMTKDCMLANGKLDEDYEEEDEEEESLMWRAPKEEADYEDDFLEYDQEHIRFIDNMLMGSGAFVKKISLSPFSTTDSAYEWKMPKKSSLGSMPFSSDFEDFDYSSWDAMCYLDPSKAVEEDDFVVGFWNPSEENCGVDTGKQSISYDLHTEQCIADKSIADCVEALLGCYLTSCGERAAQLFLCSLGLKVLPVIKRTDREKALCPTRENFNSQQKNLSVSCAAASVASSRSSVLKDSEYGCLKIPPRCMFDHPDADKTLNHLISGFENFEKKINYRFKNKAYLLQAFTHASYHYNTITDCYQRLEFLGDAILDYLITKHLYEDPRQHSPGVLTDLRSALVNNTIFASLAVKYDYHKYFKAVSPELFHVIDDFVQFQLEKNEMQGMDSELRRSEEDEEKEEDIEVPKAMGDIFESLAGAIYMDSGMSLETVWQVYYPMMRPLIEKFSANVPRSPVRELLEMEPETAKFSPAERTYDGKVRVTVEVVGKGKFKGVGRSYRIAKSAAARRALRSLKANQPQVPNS
* marks the source's active call; other numbers are inactive results; ! = not confirmed by another sample. The full list was thinned out, with hits kept by preference.

SMILES | Dicer processing
COc1ccccc1-c1nnc(SCC(=O)c2ccc(Cl)cc2)n1C | -1.32
Cc1onc(-c2ccccc2Cl)c1C(=O)N1CCOC(c2ccccc2)C1C (stereo unspecified) | -0.25
O=C(CC1(O)C(=O)N(CCc2ccccc2)c2ccc(Br)cc21)c1ccccn1 (stereo unspecified) | 1.1
N#Cc1c(-c2ccc(Cl)cc2)nc(Nc2ccc(Cl)cc2)[nH]c1=O | 1.05
COC(=O)c1c(C)oc2ccc(NS(=O)(=O)c3ccc(Br)cc3)cc12 | 0.56
Cn1c(=O)c2c(nc(NC3CCCCC3)n2Cc2ccccc2)n(C)c1=O | 3.63*
N#Cc1nc(COc2cccc(Cl)c2)oc1NCc1cccnc1 | 3.79*
O=C1c2ccccc2NC(c2ccc3c(c2)OCO3)N1Cc1ccccc1 (stereo unspecified) | 3.43*
OC1CCN(c2cc(C(F)(F)F)nc3cc(Cl)cc(Cl)c23)CC1 | -1.28
COc1ccc(C2C(=O)c3ccccc3C2=O)cc1OC | 1.35
CCCCCc1ccc(NC(=O)Nc2c(Cl)cc(Cl)cc2Cl)cc1 | -1.35
COc1ccc(CCn2c(=S)[nH]c3cc(C(F)(F)F)ccc32)cc1OC | -1.3
Cc1c(C)c(NC(=O)/C=C/C(=O)O)c(C)c(C)c1NC(=O)/C=C/C(=O)O | 3.55*
CC(=O)C(C)(C)OC(=O)NCc1cccs1 | -3.2
CC(C)(C)C(=O)NC(=O)Nc1cc(C(F)(F)F)ccc1Cl | 4.07*
CCOC(=O)c1c(C)oc2ccc(OCC)cc12 | 1
Cc1ccc(CNc2ncc(-c3ccc(F)cc3)n2C)cc1 | 2.17
CCOC(=O)c1nnn2c1nc(Sc1nc3ccccc3o1)c1ccccc12 | -0.99
OCC#CCSc1ncnn1-c1ccccc1 | -7.49
CN(C)/C=C/C(=O)c1nn(-c2ccc(C(F)(F)F)cc2)ccc1=O | 0.82
Cc1cc2ncc(-c3ccccc3)nc2cc1C | 5.81*
COc1cccc(N2CC(=O)N(NC(=O)NC3CCCCC3)CC2=O)c1 | 2.81
CCOc1ccc2c(c1)C(C)=CC(C)(C)N2C(=O)Nc1ccc(F)cc1 | 0.91
Nc1sc(-c2ccccc2)cc1-c1n[nH]c(=S)n1Cc1ccccc1 | -8.86
CCOC(=O)[C@H](CCCN=C(N)N)NC(=O)c1ccccc1 | 4.75*
SMILES | Dicer processing
Nc1n[nH]c(=O)c2cc(-c3ccc(Cl)cc3)[nH]c(=O)c12 | -0.77
Cc1ccc(Br)cc1[N+](=O)[O-] | -1.05
N#Cc1c(SCC(=O)c2ccccc2)nc2c(c1/C=C\c1ccccc1)CCC2 | -0.84
Cc1cc(C)nc(NS(=O)(=O)c2ccc(NC(=O)Nc3ccsc3)cc2)n1 | 9.86
O=C(Nc1nnc(/C=C/c2ccccc2)s1)c1ccc(Br)cc1 | 1.9
c1ccc2c(CN3CCN(Cc4ccncc4)CC3)c[nH]c2c1 | 0.38
CC1=C(C(=O)OC2CCCCC2)C(c2cccc(C)c2)C2=C(CCCC2=O)N1 (stereo unspecified) | 1.22
O=C(NC(=S)Nc1c(Cl)cc(Cl)cc1Cl)c1ccccc1 | -1.24
O=C(O)/C=C/C(=O)NCCNC(=O)Cc1ccc(O)cc1 | -0.53
COC(=O)c1ccc(C2c3c(oc4cc(C)c(C)cc4c3=O)C(=O)N2c2ccc(C)cn2)cc1 (stereo unspecified) | 0.19
Cc1ccc2c(c1)C1C=CCC1C(c1ccccc1Cl)N2 (stereo unspecified) | 4.09*
O=C(CSc1nc(C(F)(F)F)cc(=O)[nH]1)c1ccc(Cl)cc1 | -1.17
CCOC(=O)CN(C(=O)COc1nc(-c2ccccc2)cc(C)c1C#N)c1ccc(C)cc1 | -3.23
S=C(Nc1ccccc1)N1c2ccccc2Sc2ccccc21 | 0.44
C/C(=N/OC(=O)Nc1cccc(C)c1)c1ccc2c(c1)CCO2 | 1.83
CN(CCCN1c2ccccc2CCc2ccccc21)CC(=O)c1ccc(Cl)cc1 | -0.11
CCOc1ccc(/C=C/c2nc(-c3cccc(C)c3)no2)cc1OCC | 0.92
CC(C)n1cc(-c2nc(C(=O)NNS(=O)(=O)c3ccc(Cl)s3)cs2)c(=O)n(Cc2ccccc2)c1=O | -0.19
COc1ccc(-c2nc(N(C)c3ccccc3)[nH]c(=O)c2C#N)cc1 | -0.19
CSc1cc(-c2ccco2)[nH]c(=O)c1C#N | 2
CN1CCN(C(c2cccs2)N2CCN(C)CC2)CC1 | 4.62*
COc1ccc(S(=O)(=O)NC2CCSC2=O)cc1 (stereo unspecified) | 3.67*
COC(=O)c1ccccc1N1C(=O)C2C3c4ccccc4C(c4ccccc43)C2C1=O (stereo unspecified) | 4.25*
CCOC(=O)Cc1csc(NN=C(C)C)n1 | 0.7
CCOC(=O)c1nc(Nc2cccc(O)c2)c2ccccc2n1 | 0.52
SMILES | Dicer processing
COC(=O)c1csc2c(C(F)(F)F)cc(=O)[nH]c12 | 0.3
CC1(C)CC(=O)C2=C(C1)c1c(ccc3ccccc13)NC2c1ccc(O)c(O)c1 (stereo unspecified) | 13.4*
O=C1c2ccccc2C(=O)N1CN1CCN(c2ccc(C(F)(F)F)cn2)CC1 | -0.97
COc1ccc(C(=O)N2CCc3sccc3C2c2ccc(Cl)cc2)cc1 (stereo unspecified) | -1.69
CCC(CC)c1nc2cc(OC)c(OC)cc2c(=O)o1 | 0.71
CSc1nc(N/C=C2/C(=O)c3ccccc3N(C)S2(=O)=O)nc(N(C)C)n1 | -1.67
CNCCCN1c2ccccc2CCc2ccccc21 | 5.62*!
c1ccc2c(c1)NC(c1ccc3c(c1)OCCO3)n1cccc1-2 (stereo unspecified) | 2.57
COc1cc(S(=O)(=O)n2cc(C)nc2-c2ccccc2)c(OC)cc1Cl | 1.26
Cc1ccc(Cn2c(NCCN(C)C)nc3c2c(=O)[nH]c(=O)n3C)cc1 | -1.41
Cn1c(Sc2nc3ccc(Cl)cc3s2)nnc1-c1ccc2ncccc2c1 | 1.94
CCOc1cccc(C2C3=C(Nc4c2c(=O)n(C)c(=O)n4C)c2ccccc2C3=O)c1 (stereo unspecified) | -2.04
Oc1ccccc1N=Nc1c(O)ccc2ccccc12 | 10.2
Cc1ccc2nc(-c3ccc(N4C(=O)c5cccnc5C4=O)cc3)sc2c1 | -1.37
O=C(Nc1cccc(O)c1)c1cc2nc(-c3cccs3)cc(C(F)(F)F)n2n1 | 0.32
CC1(C)Cc2c(c(N3CCOCC3)nc3sc(C(=O)c4ccccc4)c(N)c23)CO1 | 3.16*
COc1ccc(-c2cnc(NCc3cc(Br)ccc3F)n2C)cc1 | -1.21
Cc1nc(-c2cc3ccccc3[nH]c2=O)no1 | -1.01
Cn1c(=O)c2c(nc(Cl)n2Cc2ccccc2)n(C)c1=O | -3.91
Cn1c(=O)c2c(nc(N/N=C/c3ccc(O)cc3)n2Cc2c(Cl)cccc2Cl)n(C)c1=O | 4.75
CCCCC1(O)CC(c2ccc(OC)cc2)NC(c2ccc(OC)cc2)C1C (stereo unspecified) | 3.23*
O=C(Nc1ccccc1)c1sc2ccccc2c1Cl | -1.51
O=C(CCc1ccccc1)NNc1cc(Cl)ccc1Cl | 0.08
Cn1cc(Br)c(NC(=O)/C=C\C(=O)O)n1 | -1.78
N#Cc1nc(COc2ccc(F)cc2)oc1NCc1cccnc1 | 1.47
SMILES | Dicer processing
CC(C)c1ccc(S(=O)(=O)/N=C(\N)CSc2ccc(Cl)cc2)cc1 | -0.68
O=C(Nc1ccc(Cl)cc1)Nc1csc([N+](=O)[O-])c1 | -0.84
O=S(=O)(Nc1nc(-c2ccc(Cl)cc2Cl)cs1)c1ccc(Cl)cc1 | 10.4
CCCN1C(=O)C(=O)c2cc(Br)ccc21 | -0.64
Cc1cc(C)c2c(n1)sc1c(SCc3ccc(F)cc3)ncnc12 | 1.03
CCN(CC)CCCC(C)Nc1nc(C)nc2cc(Cl)ccc12 (stereo unspecified) | -0.22
CCOC(=O)COc1ccccc1/C=C1\N=C(SCC)SC1=O | -0.54
COc1ccc(O)c(C2=NN3C(C2)c2cccc(OC)c2OC3c2ccc(OC)c(O)c2)c1 (stereo unspecified) | 0.58
Cc1ccc2c(Cl)c(C(=O)Nc3nc(C)c(C)s3)sc2c1 | 3.58*
CCOC(=O)c1sc(NC(=O)C2COc3ccccc3O2)c(C(=O)OCC)c1C (stereo unspecified) | 3.29*
